Drawing on PubChem BioAssay (NCI), this text covers growth for four compounds.

SMILES strings stand for the structures. Where “and” joins values, the source holds several entries; their conditions need not be identical. Equal entries are not always repeated. The panel holds about 83,000 compounds, 20% with a hit somewhere; the sample as a whole holds those more often.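 A percent growth of 40 corresponds to 60% growth inhibition; 0 means no net growth; -100 means all cells died. Active threshold: below 10.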 Calls of active or inactive are those of the source.

This experiment deals with MDA-MB-468 breast. Kind of experiment: NCI-60 one-dose screen, 48 h (100 = growth as untreated, 0 = no growth, -100 = all killed). As to conditions: 10 µM unless noted.
For `O=C(Nc1ccc(Cl)cc1)c1cc2ccccc2cc1O`, the growth was 21.4% (inactive) and -6.92% (active). The value for `Cc1ccsc1/C=C/C1=NCCCN1C` was 92.4% (inactive); that for `Cc1ccc(-c2csc(NC(=O)N3CCN(c4cc5c(cc4F)c(=O)c(C(=O)O)cn5C4CC4)CC3)n2)cc1` was -5.11% (active). With `C#CCOC(=O)C(N)CS` (centres undefined), the growth was 97.3% (inactive).
